Unmarked numbers belong to inactive results. The source made the active and inactive calls.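 How the source made its calls: active means differentiation response of at least 50%, scaled between solvent and reference control, from cells with both markers; inactive means the rest.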
Experiment: AML differentiation inducers, ER-HoxA9 marrow cells – cell-based, GFP/MAC1 double positive, flow cytometry, validation set, primary screen (AID 588685);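 further: compound exposure lasts four days before antibody staining and flow analysis; 0% = DMSO wells and 100% = 5 µM fulvestrant positive control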
Settings: stronger effect = higher value, normalized: vehicle 0, fulvestrant 100

| Compound | differentiation response |
| --- | --- |
| Fc1ccc(-c2cc(-c3ccccc3)nc(-n3cccn3)n2)cc1 | 20.9% |
| O=c1c(-c2ccccc2)c(O)c2cccc3c2n1CCC3 | -12.9% |
| COc1cc(CC(=O)NCCc2ccc(S(N)(=O)=O)cc2)cc(OC)c1OC | 0.92% |
| CN(C)CCC(c1ccc(Cl)cc1)c1ccccn1 (stereo not given) | 37.7% |
| Cc1ccc2nc(N=C(N)N)nc(C)c2c1 | -8.96% |
| CCn1c(N2CCN(CC(=O)c3c(C)n(C)c4ccc(OC)cc34)CC2)nc2c1c(=O)[nH]c(=O)n2C | -2.69% |
| CC1(c2ccccc2)CC(C)(C)N2C(=O)C(=O)c3cccc1c32 (stereo not given) | 0.8% |
| O=C(COc1cc(O)c2c(=O)c3ccccc3oc2c1)OCc1ccccc1 | 12.9% |
| C[N+](C)(C)CCOP(=O)([O-])OC[C@H](O)CO | -6.03% |
| O=C(/C=C/Sc1ccccc1)c1ccccc1 | 37.4% |
| O=C1Cc2ccccc2C(c2ccccc2)N1 (stereo not given) | 53% (active) |
| Cc1ccc(NC(=O)CSc2nc(O)c(Cc3ccccc3)c(=O)n2-c2ccccc2)cc1 | 1.22% |
| COCCn1c(SCCOc2ccccc2)nc2ccccc2c1=O | 1.28% |
| CC(=O)Oc1ccc2c(=O)c(Oc3ccccc3[N+](=O)[O-])coc2c1 | 0% |
| CCc1c(C(C)=O)oc2ccc3c(C)cc(=O)oc3c12 | 9.01% |
| COc1ccc(-c2[nH]ncc2CN(C)C(C)c2ccon2)c(OC)c1 (stereo not given) | -4.91% |
| Cc1c(O)c(=O)ccn1C | -3.28% |
| COc1ccc2cc(C(=O)Nc3ccc(S(N)(=O)=O)cc3)sc(=O)c2c1OC | -9.01% |
| Cc1cnc(NC(=O)C2=C(O)c3ccccc3S(=O)(=O)N2C)s1 | 12% |
| O=C(O)c1ccc(N2C(=O)/C(=C\c3ccccc3)N=C2c2ccccc2)cc1 | -0.18% |
| O=C(CCC(=O)NCCO)NCCO | -1.05% |
| CC(=O)O[C@H]1C[C@@]2(C)[C@@H](C[C@@H](O)[C@H]3[C@@]4(C)CC[C@@H](O)[C@@H](C)C4CC[C@@]32C)/C1=C(\CCC=C(C)C)C(=O)O (stereo not given in full) | -9.91% |
| O=C(c1cc2cc(Br)ccc2o1)N1CCCC1 | -3.11% |
| CCOc1ccc2nc(NC(=O)NC3CCCCC3)sc2c1 | -3.11% |
| O=C(/C=C/c1c[nH]c2ccccc12)c1cccc2ccccc12 | -12% |

— PubChem BioAssay
